Experimental data: PubChem BioAssay AID2284360 (EPA ToxCast)
Results filed as inconclusive are left out. Active and inactive are the calls of the source. The calls were made as follows: active = hit-call score of the fitted dose curve at least 0.9, where 1 is the maximum; inconclusive = response in the unintended direction; inactive = score below 0.9.

assay: ATG_M_19_EcoTox2: Attagene TRANS-FACTORIAL EcoTox-2 HepG2 Assay for M19 Transcription Factor (Internal Marker)
Procedure: ATG_EcoTox2 is a cell-based, multiplexed assay created by modifying the existing Attagene TRANS-FACTORIAL system to include a panel of nuclear receptors from some or all the following species: human (Homo sapiens), african clawed frog (Xenopus laevis), rainbow trout (Oncorhynchus mykiss), japanese medaka (Oryzias latipes), and zebrafish (Danio rerio). The ECOTOX2-FACTORIAL format uses HepG2, a human liver cell line, with measurements taken at 24 hours after chemical dosing in a 24-well plate. ATG_M_19_EcoTox2 is one of 29 assay components calculated in the ATG_EcoTox2 assay. It is designed to make measurements of mRNA induction, a form of inducible reporter, as detected with fluorescence intensity signals by Reverse transcription polymerase chain reaction (RT-PCR) and Capillary electrophoresis technology.The assay endpoint ATG_M_19_EcoTox2 was analyzed in the positive analysis fitting direction relative to DMSO as the negative control and baseline of activity. Using a type of inducible reporter, measures of mRNA for gain-of-signal activity can be used to understand the background control at the transcription factor-level as they relate to the gene. Furthermore, this assay endpoint can be referred to as a secondary readout, because this assay has produced multiple assay endpoints where this one serves a background control function. […]
Human liver HepG2 cells are transiently transfected with multiple reporter transcription units (MRTUs) in 6-well plates using FuGene 6 reagent (Roche; 3 ml FuGene/1 mg DNA). […] A major difference between the CIS and TRANS system is that in CIS activities of endogenous TFs are measured, whereas the TRANS assay evaluates changes in activities of exogenous, chimeric NR-Gal4 proteins. […] The fragments were purified using Qiaquick PCR columns (Qiagen), analyzed on an ABI 3130xL genetic analyzer (Applied Biosystems) with peak positions identified by using a set of X-rhodamine (ROX)-labeled MapMarker1000 molecular weight standards (BioVentures). […]

SMILES | outcome
[Cl][Sn]([c]1ccccc1)([c]1ccccc1)[c]1ccccc1 | inactive
O=S(=O)(O)C(F)(F)C(F)(F)C(F)(F)C(F)(F)C(F)(F)C(F)(F)F | inactive
CCCCOCN(C(=O)CCl)c1c(CC)cccc1CC | inactive
